Screening results as filed in PubChem BioAssay.
ALDH1A1 inh: blocks purified human ALDH1A1 activity; P00352; Purified ALDH1A1, NADH fluorescence, propionaldehyde substrate; Potency, µM (highest dose often 75.3 µM), for inactives: at the top dose activity, negative = inhibition, hits mostly inhibitors; 220,000 compounds, 7.3% hits; AID 1030;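 further: potency means the concentration at half of the fitted maximal effect; plate controls were no enzyme wells and a reference inhibitor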
IMPase cell inh: membrane-permeable compound that blocks inositol monophosphatase; P97697; CHO-M1 cells, IP1 accumulation, HTRF TR-FRET ratio; inhibition (IP1 accumulation), % at 46.1 µM; 120,000 tested, under 10 active; AID 901; active means well fitted curve in the direction sought with a large enough effect in the signal ratio, not every such curve was filed as active; inconclusive means small, poorly fitted or top-dose-only effect, or a change in a side signal; inactive means no such curve, though single readings can be large or run the other way; the % refers to the signal ratio;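 further: cells stimulated with carbachol in lithium chloride buffer; plate controls were DMSO basal wells for no effect and reference inhibitor wells for full effect; higher means more IMPase inhibition seen as more IP1 and lower FRET ratio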
Target sequence (P97697 whole entry, looked up): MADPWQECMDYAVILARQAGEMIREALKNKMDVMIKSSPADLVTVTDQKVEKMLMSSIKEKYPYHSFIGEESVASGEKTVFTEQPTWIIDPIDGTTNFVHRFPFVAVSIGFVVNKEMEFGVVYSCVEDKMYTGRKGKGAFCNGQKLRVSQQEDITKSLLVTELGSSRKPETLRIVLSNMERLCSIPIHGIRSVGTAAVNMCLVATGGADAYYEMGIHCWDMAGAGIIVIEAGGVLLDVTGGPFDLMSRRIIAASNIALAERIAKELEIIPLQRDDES
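Cellular IMPase inhibition is scored as a rise in cytosolic IP1, detected by competitive TR-FRET between d2-labelled IP1 and a europium anti-IP1 antibody. M1-expressing CHO cells were stimulated with carbachol for 30 min at 37C, with lithium (50 mM LiCl) present in the buffer.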
HPGD inh: HPGD (human) dehydrogenase inhibition; P15428; purified HPGD, NADH fluorescence kinetic, PGE2 substrate; Potency, µM, for inactives: at the highest dose activity change, negative = inhibition, most hits filed as inhibitors; 150,000 compounds, 4.3% hits; further: potency means the concentration at half of the fitted maximal effect
Target sequence (P15428 whole entry, looked up): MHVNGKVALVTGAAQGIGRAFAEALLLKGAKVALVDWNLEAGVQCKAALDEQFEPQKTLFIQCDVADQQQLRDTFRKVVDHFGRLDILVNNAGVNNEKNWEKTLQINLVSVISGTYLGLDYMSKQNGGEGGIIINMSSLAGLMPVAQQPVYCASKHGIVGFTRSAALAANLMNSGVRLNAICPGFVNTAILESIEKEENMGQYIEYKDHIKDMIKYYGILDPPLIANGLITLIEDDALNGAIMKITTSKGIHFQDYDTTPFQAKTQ
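20 nM HPGD preincubated 15 min at room temperature with compound in 50 mM Tris-HCl pH 8, 0.01% Tween 20. Started with 1 mM NAD+ and 30 uM prostaglandin E2; NADH fluorescence (360/450 nm) read 5 times over 30-s intervals, last minus first.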
* marks the source's active call; other numbers are inactive results; ? = inconclusive; . = no result given; [ ] = remark or other dose. Hits are enriched below; roughly 9% of the tested compounds scored in any of these assays. Unless noted, the call rests on the fitted dose curve; in most records, active means well fitted inhibition curve with a large enough effect (not every such curve was filed as active); inconclusive means small, poorly fitted or top-dose-only effect, or another doubt; inactive means no such curve, though single readings can be large or run the other way. Unless noted, on the % scale 0 is the no-effect control and ±100 the full control effect.

SMILES	ALDH1A1 inh	IMPase cell inh	HPGD inh
COc1ccc(NC(=O)CCN2CCN(S(=O)(=O)c3ccc(OC)cc3)CC2)cc1	-12%	.	.
COc1cccc(Cn2c(OCC3CCCO3)nc3c2c(=O)n(C)c(=O)n3C)c1 (stereo unspecified)	7.1µM*	.	-11%
CCN(CC(=O)Nc1ccc(C)c(F)c1)CC(=O)NC(C)C	3.2µM*	.	.
COc1ccc(CC(=O)Nc2ccc(C(=O)NC(C)(C)C)cc2)cc1OC	0%	.	.
COc1ccccc1OCC(=O)Nc1ccc2c(c1)C(=O)N(CC1CCCO1)C2=O (stereo unspecified)	4.5µM*	.	.
CCC1C/C(=C/c2ccco2)C(=O)/C(=C/c2ccco2)C1 (stereo unspecified)	?	7	-10%
O=C(NCCCN1CCCC1=O)c1ccccc1NS(=O)(=O)c1ccc(Br)cc1	?	6	?
COc1ccc(C(=O)N2CCC3(CCCN(Cc4ccc(C#N)cc4)C3)CC2)cc1	-10%	.	-11%
COc1ccc(NC2SC(=O)N(C)C2=O)cc1 (stereo unspecified)	-1%	.	.
Cc1ccc(CNC(=O)c2sccc2-n2cccc2)cc1	?	1	13µM*
CC(C)N(c1ccccc1)c1ccc(NC(=O)CCl)cc1	0.4µM*	.	.
O=c1[nH]c(SCc2ccc(Cl)cc2)nc2ccccc12	6%	.	.
COc1ccc(-n2cc(-c3ccc4c(c3)OCO4)n(CC(=O)Nc3cccc(C)c3)c2=O)cc1	.	21	.
CC(=O)c1ccc(NCCC(=O)c2ccccc2)cc1	6.3µM*	.	.
CCn1cc(C(=O)NCc2ccco2)c(=O)c2cc(S(=O)(=O)N3CC(C)CC(C)C3)ccc21 (stereo unspecified)	?	-2	-22%
Cc1cc(O)c(C=Nc2cccc(Cl)c2)c(=O)o1	-4%	-5	-8%
COC(=O)COc1ccc(S(=O)(=O)N2CCCCCC2)cc1	-2%	.	.
Nc1ccc(CC2SC(=O)NC2=O)cc1 (stereo unspecified)	-7%	-1	-13%
COc1cc(C2C(C#N)=C(N)Oc3n[nH]c(-c4cccnc4)c32)cc(Br)c1O (stereo unspecified)	1%	.	.
CC(C)(C)c1csc(NC(=O)c2ccncc2)n1	-4%	.	.
CCCCC(CC)COC(=O)COc1ccc(Cl)cc1Cl (stereo unspecified)	?	.	-5%
O=C(O)CC1(O)C(=O)N(Cc2ccccc2)c2ccccc21 (stereo unspecified)	20µM*	.	.
CO/N=C/CC(=O)c1cnc(-c2ccc(Cl)cc2)s1	3.2µM*	.	.
Cc1oc(-c2cc(F)ccc2F)nc1CN1CCN(C)C(=O)[C@@H]1C	9%	.	.
COc1ccc(CNC(=O)C(=O)NCc2cccnc2)cc1	0%	.	.
SMILES	ALDH1A1 inh	IMPase cell inh	HPGD inh
O=C(CN1CCN(C(=O)c2c(F)cccc2F)CC1)Nc1ccccc1F	25µM*	-7	-2%
CCOCC(=O)Nc1cc(S(=O)(=O)N2CCOCC2)ccc1N1CCCCC1	2.8µM*	.	.
CC1Cc2ccccc2N1CC(=O)NCc1ccc2c(c1)OCO2 (stereo unspecified)	?	2	?
COc1ccc(NC(=O)c2ccc3c(=O)n(-c4ccc(OC)cc4OC)c(=S)[nH]c3c2)cc1	13µM*	.	.
O=S(=O)(NCCNS(=O)(=O)c1cccs1)c1cccs1	0%	2	1%
O=C(O)C(C(=O)/C=C/c1ccco1)=C1SCCS1	13µM*	1	-21%
Cc1ccc(O)c(C2=NNC(O)(C(F)(F)F)C2)c1 (stereo unspecified)	9%	-5	25µM*
Cn1cc(CN2CCN(Cc3cccnc3)CC2)c(-c2ccc3c(c2)OCCO3)n1	-2%	.	.
Cn1c(-c2ccc(CN3CCCCC3)o2)nc2ccccc21	?	2	?
C[C@](N)(Cc1ccc(O)cc1)C(=O)O	4%	.	-5%
CC(C)NC(=O)CCn1c(=S)oc2ccccc21	1%	.	.
CC(C)c1ccc(NC(=O)c2cccc(Br)c2)cc1	-3%	.	.
O=C(O)C/C(=C\c1ccco1)C(=O)O	8%[13.5 µM]	.	-10%
CCOC(=O)C1=C(CN2CC(C)CC(C)C2)NC(=O)NC1c1ccc2c(c1)OCO2 (stereo unspecified)	0%	.	.
O=C(Cc1c(F)cccc1Cl)NCC1CCCO1 (stereo unspecified)	3%	10	-7%
Cc1cccc(NC(=O)CSc2nnc3scc(-c4ccccc4)n23)c1	.	-2	.
S=C(Nc1ccc(Cl)cc1)Nc1cccc2cnccc12	18µM*	.	?
Cc1cc(NC(=O)CCNS(=O)(=O)c2cc(Br)cnc2N)ccc1Br	0%	1	-10%
CCCCNC(=S)N1CCN(C(c2ccccc2)c2ccccc2)CC1	28µM*	.	.
O=C1c2ccccc2C(=O)N1CCCCN(C(=O)c1ccc([N+](=O)[O-])cc1)c1ccc(Cl)cc1	1.6µM*	2	-6%
O=C(N/N=C/C=C/c1ccccc1)c1cccc(Br)c1	-11%	-20	-9%
CC(C)(C)c1cc(C(c2cccnc2)N2CCN(CCO)CC2)cc(C(C)(C)C)c1O (stereo unspecified)	?	15	14µM*
COc1ccc(Cl)cc1NC(=O)c1cn(C2CCCC2)c(=O)c2c1c1ccccc1n2C	.	2	.
N#Cc1cccc(NC(=O)N2CC[C@@]3(CCCN(C(=O)c4ccco4)C3)C2)c1	?	.	-1%
CC1=C(C(=O)OCc2ccc(C)cc2)C(c2ccccc2C(F)(F)F)CC(=O)N1 (stereo unspecified)	.	-29	.
SMILES	ALDH1A1 inh	IMPase cell inh	HPGD inh
COc1cccc(NC(=O)c2ncc(Cl)c(Cl)c2Cl)c1	5%	.	.
CCc1ccccc1NC(=O)c1cc2nc(-c3ccc(OC)c(OC)c3)cc(C(F)(F)F)n2n1	.	-2	.
CC(c1ccccc1)N1C(=O)C2C3C=CC(C4CC34)C2C1=O (stereo unspecified)	7%	.	.
O=C(N/N=C/c1ccncc1)c1ccc(NC(=O)c2cccc(Cl)c2)cc1	-4%	.	.
COC(=O)c1ccc(CSc2nnnn2-c2ccccc2)o1	7.1µM*	3	-21%
Cc1ccc2occ(/C=N/O)c(=O)c2c1	?	2	-18%
COc1ccc(OC)c(S(=O)(=O)NC2CCN(Cc3ccccc3)CC2)c1	-5%	?	-8%
COc1ccc(NC(=O)NCCN2C(=O)C3C4C=CC(C4)C3C2=O)cc1 (stereo unspecified)	?	-4	2%
O=C(CN(C(=O)CCC(=O)Nc1nccs1)C1CCCC1)NCc1ccc2c(c1)OCO2	2%	.	.
COc1ccc(NC2=CC(c3cccc(OC)c3)N(c3ccc(OC)cc3)C2=O)cc1 (stereo unspecified)	25µM*	.	?
O=c1c(/C=N/O)coc2ccc3ccccc3c12	11µM*	-14	-28%
O=C(NC1CCCC1)c1cnn2c(C(F)(F)F)cc(-c3ccc4c(c3)OCO4)nc12	-3%	-11	-15%
C/C(N)=C(/C#N)C(=O)CSc1cc(C)c2cc(C)cc(C)c2n1	9%	.	.
Cc1ccc(/C=N/NC(=O)CSc2nc3ccccc3n2C)s1	59%	5	-5%
C/C(=N\Nc1nc(-c2ccccc2)cs1)c1cccs1	?	.	-24%
